# Assay results published in PubChem BioAssay (EPA / NIEHS).
# Results filed as inconclusive are left out. Activity calls are given as the source filed them. Rule for the calls: active = hit-call score of the fitted dose curve at least 0.9, where 1 is the maximum; inconclusive = response in the unintended direction; inactive = score below 0.9.
# Target: Cellular tumor antigen p53 (Homo sapiens) (UniProt P04637)
# Assay: TOX21_p53_BLA_p5_ratio: Tox21 HCT-116 p53 Agonism Beta-lactamase Assay, Ratio, Phase 5 (AID 2283599)
# How it was run: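 HCT-116 p53-bla cells (4000/well) plated 5 h, dosed with compound (217-fold DMSO dilution) for 16 h at 37 C; CCF4-AM substrate 2 h at room temperature. Activity is the 460/530 nm emission ratio (405 nm excitation), fitted in gain-of-signal direction versus DMSO.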
# Sequence of Cellular tumor antigen p53 (Homo sapiens) (P04637 whole entry, looked up): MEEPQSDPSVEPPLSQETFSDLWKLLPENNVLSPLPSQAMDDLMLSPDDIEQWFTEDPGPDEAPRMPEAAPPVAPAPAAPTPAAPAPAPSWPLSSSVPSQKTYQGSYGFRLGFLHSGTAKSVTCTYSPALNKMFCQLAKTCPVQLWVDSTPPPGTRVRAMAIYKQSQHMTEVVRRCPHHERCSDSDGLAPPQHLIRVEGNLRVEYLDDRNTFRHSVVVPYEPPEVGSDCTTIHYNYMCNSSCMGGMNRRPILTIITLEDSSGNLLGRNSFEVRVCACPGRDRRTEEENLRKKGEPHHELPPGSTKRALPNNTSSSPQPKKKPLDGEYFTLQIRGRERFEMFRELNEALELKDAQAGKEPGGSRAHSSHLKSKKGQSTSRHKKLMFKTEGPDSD
row,SMILES,outcome
1,CC1(C)CCC(NC(=O)[C@@H](N)CCC(=O)O)CC1,inactive
2,CCCCCCCCCCCCOC(=O)c1ccc(O)cc1,inactive
3,C=CC1=C(C(=O)O)N2C(=O)[C@@H](NC(=O)C(=NOCC(=O)O)c3csc(N)n3)[C@H]2SC1,inactive
4,CCCCCCCCCCCCCCCCCCOP(=O)([O-])OC1CC[N+](C)(C)CC1,inactive
5,CN1C(=O)CC(C)(c2ccccc2)C1=O (centres undefined),inactive
6,Nc1ccc2cc(S(=O)(=O)O)cc(O)c2c1,inactive

# System: not listed separately
# Assay: TOX21_p53_BLA_p5_viability: Viability Assessment in the Tox21 HCT-116 p53 Agonism Beta-lactamase Assay, Phase 5 (AID 2283600)
# How it was run: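 ATP luminescence (CellTiter-Glo, 30 min, RT) served as the viability read-out, with loss of signal indicating cytotoxicity. Compounds in DMSO were pinned at a 217-fold dilution onto 4000 cells/well and incubated 16 h, 37C.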
row,SMILES,outcome
1,CCOC(=O)c1ncn2c1CN(C)C(=O)c1cc(F)ccc1-2,inactive
2,c1ccc2cc3c4ccccc4c4ccccc4c3cc2c1,inactive
3,OCC(CO)N[C@H]1C[C@](O)(CO)[C@@H](O)[C@H](O)[C@H]1O,inactive
4,CN(C)CCCNCCC#N,inactive
5,NC(=O)c1ccccc1N,inactive
6,O=C1c2ccccc2S(=O)(=O)N1CCCCN1CCN(c2ncccn2)CC1,inactive
7,C/C(=N\O)c1ccc(OCC(=O)N2CCCCC2)cc1,inactive
8,COc1ccccc1N1CCN(CCCCNC(=O)c2ccc(-c3ccc(C(C)=O)cc3)cc2)CC1,inactive
9,COc1cc(-c2ccc(=O)[nH]n2)ccc1OC(F)F,inactive
10,O=C(OC(=O)c1ccccc1)c1ccccc1,inactive
11,C1C[C@@H]2[C@H]3CC[C@H](C3)[C@@H]2C1,inactive
12,Cl[Si](Cl)(c1ccccc1)c1ccccc1,inactive
13,CCC(N)(CO)CO,inactive
14,COc1ccc(C2C(=O)c3ccccc3C2=O)cc1,inactive
15,C=CCCC=C,inactive
16,Cc1cc(O)cc2c1O[C@](C)(CCC[C@H](C)CCC[C@H](C)CCCC(C)C)CC2,inactive
17,O=C1c2ccccc2C(=O)C1c1ccc(Br)cc1,inactive
18,C[N+](C)(C)CC(O)CC(=O)[O-] (centres undefined),inactive
19,O=C(O)[C@H](O)[C@@H](O)[C@H](O[C@@H]1O[C@H](CO)[C@H](O)[C@H](O)[C@H]1O)[C@H](O)CO,inactive
20,N=C(N)c1ccc2cc(OC(=O)c3ccc(N=C(N)N)cc3)ccc2c1,inactive

# Target: Cellular tumor antigen p53 (Homo sapiens) (UniProt P04637)
# Assay: TOX21_p53_BLA_p4_ratio: Tox21 HCT-116 p53 Agonism Beta-lactamase Assay, Ratio, Phase 4 (AID 2283601)
# How it was run: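 HCT-116 p53 beta-lactamase reporter cells (4000/well) preincubated 5 h, then compound (217-fold dilution of DMSO stock) for 16 h at 37C. CCF4-AM substrate added 2 h at room temperature; 460/530 nm emission ratio fitted upward versus DMSO.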
row,SMILES,outcome
1,CC1(C)CCC(NC(=O)[C@@H](N)CCC(=O)O)CC1,inactive
2,CN(C)CCCNCCC#N,inactive
3,CCCCCCCCCCCCOC(=O)c1ccc(O)cc1,inactive
4,COc1ccccc1N1CCN(CCCCNC(=O)c2ccc(-c3ccc(C(C)=O)cc3)cc2)CC1,inactive
5,CCC(=O)O[C@]1(C(=O)CCl)[C@@H](C)C[C@H]2[C@@H]3CCC4=CC(=O)C=C[C@]4(C)[C@@]3(F)[C@@H](O)C[C@@]21C,inactive
6,COc1cc(-c2ccc(=O)[nH]n2)ccc1OC(F)F,inactive
7,O=C(OC(=O)c1ccccc1)c1ccccc1,inactive
8,C1C[C@@H]2[C@H]3CC[C@H](C3)[C@@H]2C1,inactive
9,O=C(OC1C[C@H]2CC[C@@H](C1)[N+]21CCCC1)C(O)(c1ccccc1)c1ccccc1 (some centres undefined),inactive
10,CCC(N)(CO)CO,inactive
11,COC(=O)CC#N,inactive
12,C=CC1=C(C(=O)O)N2C(=O)[C@@H](NC(=O)C(=NOCC(=O)O)c3csc(N)n3)[C@H]2SC1,inactive
13,COc1ccc(C2C(=O)c3ccccc3C2=O)cc1,inactive
14,C=CCCC=C,inactive
15,Cc1cc(O)cc2c1O[C@](C)(CCC[C@H](C)CCC[C@H](C)CCCC(C)C)CC2,inactive
16,C[C@]12CC[C@@H]3c4ccc(OS(=O)(=O)O)cc4CC[C@H]3[C@@H]1CCC2=O,inactive
17,CC(=O)Nc1ccc(N)cc1,inactive
18,O=C1c2ccccc2C(=O)C1c1ccc(Br)cc1,inactive
19,C[N+](C)(C)CC(O)CC(=O)[O-] (centres undefined),inactive
20,CCCCCCCCCCCCCCCCCCOP(=O)([O-])OC1CC[N+](C)(C)CC1,inactive
21,CN1C(=O)CC(C)(c2ccccc2)C1=O (centres undefined),inactive
22,Nc1ccc2cc(S(=O)(=O)O)cc(O)c2c1,inactive
23,CC(=O)OCC(=O)[C@@]12OC3(CCCC3)O[C@@H]1C[C@H]1[C@@H]3CCC4=CC(=O)C=C[C@]4(C)[C@@]3(F)[C@@H](O)C[C@@]12C,inactive
